Assay [1] in a line: NCI Yeast Anticancer Drug Screen. Data for the rad50 strain (AID 155).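 Note: 0% = growth of vehicle-only cultures of the same strain.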 The note with it: S. cerevisiae rad50 strain growth inhibition, stronger effect = higher value. In a few lines:
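Readout: growth inhibition relative to vehicle-treated cultures. Compound exposure was carried out in a genetically defined yeast strain deficient in DNA damage repair.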

The nature of assay [2]: NCI Yeast Anticancer Drug Screen. Data for the mec2-1 strain (AID 157). The note with it: S. cerevisiae mec2-1 strain, stronger effect = higher value. The procedure, abridged: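 Test agents were screened against the mec2-1 yeast strain, with defined DNA repair or cell cycle alteration. Growth was scored as inhibition against vehicle-only controls.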
The nature of assay [3]: NCI Yeast Anticancer Drug Screen. Data for the sgs1 mgt1 strain (AID 161).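 Note: 0% = growth of cultures given vehicle only.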 The note with it: S. cerevisiae sgs1 mgt1 strain, stronger effect = higher value. In a few lines:
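Genetically altered yeast, compound exposure, growth inhibition relative to vehicle.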

Assay [4] can be described thus: NCI Yeast Anticancer Drug Screen. Data for the cln2 rad14 strain (AID 165).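 Note: 0% = growth equal to vehicle treated cultures.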 To be noted: S. cerevisiae cln2 rad14 strain, stronger effect = higher value. In a few lines:
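Growth of compound-exposed yeast (cln2 rad14 genotype) measured and expressed as inhibition relative to vehicle.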

Assay [5] in a line: NCI Yeast Anticancer Drug Screen. Data for the bub3 strain (AID 167). To be noted: S. cerevisiae bub3 mutant strain, stronger effect = higher value. The procedure, abridged: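 Readout: yeast growth inhibition, expressed relative to vehicle-only wells. The test organism is a mutant strain from a panel with lesions in DNA repair or checkpoint genes.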
Assay [6] in a line: NCI Yeast Anticancer Drug Screen. Data for the mlh1 rad18 strain (AID 175). To be noted: S. cerevisiae mlh1 rad18 strain growth inhibition, stronger effect = higher value. The procedure, abridged: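 In this whole-cell yeast screen, a strain with altered DNA damage repair is challenged with compound, and its growth is measured against matched vehicle-treated controls.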
The mark [7] stands for this setting: at 5.0 µM (retest, dose inferred, filed as 0.5).
Where [8] appears, read: at 50.0 µM (retest, dose inferred, filed as 5.0).

This is part of a sample that, as a whole, favours compounds with a hit. Of some 79,000 tested, about 15% had one in any assay. A number with no mark means an inactive call. Activity calls are given as the source filed them. Cut-off read from the data, not from the text of the source: active = growth inhibition above about 70%; inactive = the rest.

Regarding `O=NNc1ncc(Sc2ccccc2)nc1Sc1ccccc1`, the growth inhibition in assay [1] (setting [7]) was -14%; in assay [1] (setting [8]) it was -8%; in assay [1] (at 50.0 µM), -0.45%; in assay [2] (setting [7]), -11%; in assay [2] (setting [8]), 13%; in assay [2] (at 50.0 µM), -24.9%. Also, the growth inhibition in assay [3] (setting [7]) is -3%; in assay [3] (setting [8]), 20%; in assay [3] (at 50.0 µM) it was 45.5%; in assay [4] (setting [7]) it was 3%; in assay [4] (setting [8]) it was 11%; in assay [4] (at 50.0 µM), 15.5%. Besides, the growth inhibition is -13% in assay [5] (setting [7]); -11% in assay [5] (setting [8]); -9.1% in assay [5] (at 50.0 µM); 4% in assay [6] (setting [7]); 12% in assay [6] (setting [8]); 71.8% (active) in assay [6] (at 50.0 µM).

With `CC1CCCN(CC(O)CN2CCCc3ccccc32)C1` (configuration not stated), the growth inhibition in assay [1] (setting [7]) is 0%; in assay [1] (setting [8]), 32%; in assay [1] (at 50.0 µM), 97.9% (active); in assay [2] (setting [7]) it was 8%; in assay [2] (setting [8]), 17%; in assay [2] (at 50.0 µM), 94.5% (active). The growth inhibition was 2% in assay [3] (setting [7]); 25% in assay [3] (setting [8]); 97.6% (active) in assay [3] (at 50.0 µM); 26% in assay [4] (setting [7]); 33% in assay [4] (setting [8]); 94.4% (active) in assay [4] (at 50.0 µM). Also, the growth inhibition in assay [5] (setting [7]) is -7%; in assay [5] (setting [8]) it was 29%; in assay [5] (at 50.0 µM), 96% (active); in assay [6] (setting [7]) it was 6%; in assay [6] (setting [8]) it was 40%; in assay [6] (at 50.0 µM), 97.5% (active).

Turning to `Cc1cc([N+](=O)[O-])ccc1NC(=O)N(C)CCOC(=O)Nc1ccccc1`, the growth inhibition is 48% in assay [1] (setting [7]); 90% (active) in assay [1] (setting [8]); 84% (active) in assay [1] (at 50.0 µM); 43% in assay [2] (setting [7]); 95% (active) in assay [2] (setting [8]); 89.2% (active) in assay [2] (at 50.0 µM). Further, the growth inhibition in assay [3] (setting [7]) is 42%; in assay [3] (setting [8]) it was 96% (active); in assay [3] (at 50.0 µM) it was 89.5% (active); in assay [4] (setting [7]), 32%; in assay [4] (setting [8]), 97% (active); in assay [4] (at 50.0 µM) it was 86.4% (active). For the same compound, the growth inhibition was 44% in assay [5] (setting [7]); 97% (active) in assay [5] (setting [8]); 89.3% (active) in assay [5] (at 50.0 µM); 64% in assay [6] (setting [7]); 96% (active) in assay [6] (setting [8]); 87.8% (active) in assay [6] (at 50.0 µM).

Turning to `COC1=CC(=O)c2ncc(Cl)cc2C1=O`, the growth inhibition in assay [1] (setting [7]) is -4%; in assay [1] (setting [8]), 97% (active); in assay [1] (at 50.0 µM) it was 96% (active); in assay [2] (setting [7]), -2%; in assay [2] (setting [8]), 92% (active); in assay [2] (at 50.0 µM), 95.5% (active). The growth inhibition in assay [3] (setting [7]) is -9%; in assay [3] (setting [8]) it was 89% (active); in assay [3] (at 50.0 µM), 93.2% (active); in assay [4] (setting [7]), -10%; in assay [4] (setting [8]), 96% (active); in assay [4] (at 50.0 µM), 97.3% (active). In addition, the growth inhibition was -40% in assay [5] (setting [7]); 88% (active) in assay [5] (setting [8]); 83.5% (active) in assay [5] (at 50.0 µM); 28% in assay [6] (setting [7]); 97% (active) in assay [6] (setting [8]); 98.3% (active) in assay [6] (at 50.0 µM).

As to `O=C1OC2=C(CCc3nc(-c4ccccc4)sc32)C(N(c2ccccc2)c2ccccc2)C1(Cl)Cl` (configuration not stated), the growth inhibition in assay [1] (setting [7]) is -4%; in assay [1] (setting [8]), 11%; in assay [1] (at 50.0 µM), 63.6%; in assay [2] (setting [7]), -5%; in assay [2] (setting [8]), 12%; in assay [2] (at 50.0 µM), 41.8%. For the same compound, the growth inhibition in assay [3] (setting [7]) was 1%; in assay [3] (setting [8]), 19%; in assay [3] (at 50.0 µM), 73% (active); in assay [4] (setting [7]), -13%; in assay [4] (setting [8]), -15%; in assay [4] (at 50.0 µM) it was 60.1%. The growth inhibition in assay [5] (setting [7]) was 0%; in assay [5] (setting [8]), -3%; in assay [5] (at 50.0 µM), 49%; in assay [6] (setting [7]), 2%; in assay [6] (setting [8]) it was 9%; in assay [6] (at 50.0 µM) it was 68.7%.

In the case of `OC(c1ccccc1)(c1ccccc1)c1ccc[cH-]1.OC(c1ccccc1)(c1ccccc1)c1ccc[cH-]1.[Fe+2]`, the growth inhibition in assay [1] (setting [7]) was 3%; in assay [1] (setting [8]), -5%; in assay [1] (at 50.0 µM), -0.6%; in assay [2] (setting [7]), 3%; in assay [2] (setting [8]), -1%; in assay [2] (at 50.0 µM), 9.45%. The growth inhibition is 3% in assay [3] (setting [7]); -16% in assay [3] (setting [8]); -2.3% in assay [3] (at 50.0 µM); 4% in assay [4] (setting [7]); -15% in assay [4] (setting [8]); -13.6% in assay [4] (at 50.0 µM). Besides, the growth inhibition in assay [5] (setting [7]) was 3%; in assay [5] (setting [8]), -1%; in assay [5] (at 50.0 µM), 70.4% (active); in assay [6] (setting [7]) it was 1%; in assay [6] (setting [8]) it was -3%; in assay [6] (at 50.0 µM), 35.4%.

As to `Cn1c(=O)c2c(nnc(-c3ccccc3)[n+]2[O-])n(C)c1=O`, the growth inhibition is -3% in assay [1] (setting [7]); 46% in assay [1] (setting [8]); 99.5% (active) in assay [1] (at 50.0 µM); -1% in assay [2] (setting [7]); 97% (active) in assay [2] (setting [8]); 99.7% (active) in assay [2] (at 50.0 µM). For the same compound, the growth inhibition in assay [3] (setting [7]) is 1%; in assay [3] (setting [8]), 90% (active); in assay [3] (at 50.0 µM) it was 99.7% (active); in assay [4] (setting [7]) it was 2%; in assay [4] (setting [8]), 43%; in assay [4] (at 50.0 µM), 99% (active). Besides, the growth inhibition in assay [5] (setting [7]) was -3%; in assay [5] (setting [8]) it was 60%; in assay [5] (at 50.0 µM), 99.6% (active); in assay [6] (setting [7]) it was -6%; in assay [6] (setting [8]), 95% (active); in assay [6] (at 50.0 µM), 99.6% (active).

As to `c1ccc2c(c1)nc1cc(NC3CCCCC3)c(=NC3CCCCC3)cc-1n2C1CCCCC1`, the growth inhibition was 8% in assay [1] (setting [7]); 4% in assay [1] (setting [8]); 44.5% in assay [1] (at 50.0 µM); 0% in assay [2] (setting [7]); 5% in assay [2] (setting [8]); 37.6% in assay [2] (at 50.0 µM). The growth inhibition was -7% in assay [3] (setting [7]); 2% in assay [3] (setting [8]); 42.8% in assay [3] (at 50.0 µM); -1% in assay [4] (setting [7]); -13% in assay [4] (setting [8]); 23.3% in assay [4] (at 50.0 µM). In addition, the growth inhibition is -3% in assay [5] (setting [7]); 16% in assay [5] (setting [8]); 39.8% in assay [5] (at 50.0 µM); 0% in assay [6] (setting [7]); -49% in assay [6] (setting [8]); 16.6% in assay [6] (at 50.0 µM).

For `COc1ccc(-c2c3ccccc3[n+](-c3ccccc3)c3ccccc23)cc1`, the growth inhibition in assay [1] (setting [7]) was 98% (active); in assay [1] (setting [8]) it was 99% (active); in assay [1] (at 50.0 µM), 99.6% (active); in assay [2] (setting [7]), 99% (active); in assay [2] (setting [8]), 100% (active); in assay [2] (at 50.0 µM) it was 99.5% (active). For the same compound, the growth inhibition is 99% (active) in assay [3] (setting [7]); 100% (active) in assay [3] (setting [8]); 99.5% (active) in assay [3] (at 50.0 µM); 96% (active) in assay [4] (setting [7]); 99% (active) in assay [4] (setting [8]); 99.2% (active) in assay [4] (at 50.0 µM). Further, the growth inhibition was 99% (active) in assay [5] (setting [7]); 99% (active) in assay [5] (setting [8]); 99.2% (active) in assay [5] (at 50.0 µM); 99% (active) in assay [6] (setting [7]); 99% (active) in assay [6] (setting [8]); 99.3% (active) in assay [6] (at 50.0 µM).
